Screening data deposited in PubChem by National Center for Advancing Translational Sciences (NCATS).
G9a inh = G9a (human) methyltransferase inhibition; Q96KQ7; G9a H3K9 monomethylation, AlphaScreen, 2 h; Potency, µM (highest dose often 102 µM), inactives show at the highest dose activity, negative = inhibition, most hits filed as inhibitors; hit rate 8.8% among 350,000; also: % is scaled to controls: 0 for no effect and ±100 for the full control effect; nearly all actives have a fitted effect of over 75% in size
Target sequence (Q96KQ7 913-1193 limits assumed): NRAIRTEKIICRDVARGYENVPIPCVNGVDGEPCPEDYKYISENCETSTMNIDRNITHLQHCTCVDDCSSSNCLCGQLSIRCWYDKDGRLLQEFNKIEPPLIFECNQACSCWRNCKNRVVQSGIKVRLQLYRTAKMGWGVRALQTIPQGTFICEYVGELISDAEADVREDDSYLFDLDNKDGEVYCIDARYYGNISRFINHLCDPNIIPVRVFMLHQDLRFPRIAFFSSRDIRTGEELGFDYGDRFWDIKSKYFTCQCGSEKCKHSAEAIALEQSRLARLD
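Using a bead-based AlphaScreen, monomethylated H3K9 product from 2 h room-temperature reactions (G9a 20 nM, peptide 500 nM, SAM 20 uM) was detected with 0.5 ug/mL rabbit anti-H3K9me1 antibody.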
Sfp PPTase inh = inhibitors of Bacillus subtilis Sfp phosphopantetheinyl transferase. Q9F4F7. hit rate 3.5% among 310,000. Potency, µM, inactives show largest response in the series, negative = inhibition, actives largely listed as inhibitors. Biochemical Sfp PPTase activity, qHTS;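 also: the enzyme is Sfp with the accession as filed and its product quenches rhodamine fluorescence; 0% = enzyme reaction without inhibitor and -100% = no enzyme wells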
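After 15 min at room temperature with compound, 15 nM Sfp received 5 uM rhodamine-CoA plus 12.5 uM BHQ-2-ybbR (50 mM Hepes pH 7.6, 10 mM MgCl2). Rate came from the fluorescence difference over 30 min, ex 525/em 598 nm.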
GRP78 ERSR act = ER stress response induction in glioma | U87-MG GRP78 promoter luciferase reporter, 16 h | Potency, µM, without a hit: at the top dose activation, hits mostly activators | hit rate 0.02% among 420,000 | AID 602332; also: series mostly up to about 76 µM; % of control where 0% means no effect; nearly all actives have a fitted effect of over 35% in size
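Stably transfected U87-MG human glioma cells carrying a GRP78-based luminescent sensor were seeded at 1000 cells/well, pin-dosed with compounds and incubated 16 h. Luciferase reagent was then added, and end-point luminescence was read after 10 min at room temperature.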
VDR inh = inhibitors of human vitamin D receptor; VDR-SRC2-3 peptide fluorescence polarization, 2 h; Potency, µM, for inactives: max response, negative = inhibition, hits mostly inhibitors; P11473; hit rate 0.93% among 400,000; also: % is scaled to controls: 0 for no effect and ±100 for the full control effect
Target sequence (P11473 whole entry, looked up): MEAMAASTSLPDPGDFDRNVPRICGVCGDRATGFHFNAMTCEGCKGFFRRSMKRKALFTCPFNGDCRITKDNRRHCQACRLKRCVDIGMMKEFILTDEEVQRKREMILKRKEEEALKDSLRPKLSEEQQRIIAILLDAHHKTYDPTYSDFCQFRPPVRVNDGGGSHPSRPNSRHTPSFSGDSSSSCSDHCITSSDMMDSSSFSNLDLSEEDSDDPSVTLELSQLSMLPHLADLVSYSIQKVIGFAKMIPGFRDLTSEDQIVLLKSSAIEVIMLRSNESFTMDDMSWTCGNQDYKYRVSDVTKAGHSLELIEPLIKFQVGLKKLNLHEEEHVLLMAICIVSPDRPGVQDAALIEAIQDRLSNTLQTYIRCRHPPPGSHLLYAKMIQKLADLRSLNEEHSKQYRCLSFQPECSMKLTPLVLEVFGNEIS
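VDR–SRC2-3 interaction, FP format. Cmpds 23 nl via pintool, brief spin, 2 h ambient incubation.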
12-LOX inh = blocks human arachidonate 12S-lipoxygenase; P18054; purified 12hLO, xylenol orange hydroperoxide absorbance; Potency, µM (doses to about 108 µM), for inactives: at the top dose activity change, negative = inhibition, most hits filed as inhibitors; hit rate 1.1% among 580,000; AID 1671190; also: % is scaled to controls: 0 for no effect and ±100 for the full control effect
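Purified human 12hLO at 150 nM in 25 mM Hepes, 0.01% Triton X-100, pH 7.0, preincubated 15 min at room temperature with compound. Reaction started with 40 uM arachidonic acid, 30 min at room temperature. Hydroperoxide measured by Fe-xylenol orange, 573/405 nm absorbance ratio.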
Numbers without * were called inactive; [ ] = remark or other dose. This excerpt belongs to a sample that is enriched for hits. Calls follow the shape of the dose curve; as a rule, active = well fitted curve in the direction sought with a large enough effect; inconclusive = small, poorly fitted or top-dose-only effect, or another doubt; inactive = no such curve, though single readings can be large; an effect the other way counts as inactive or inconclusive. Potency is read from the fitted curve at half-maximal effect.

What do the screens show for `CCc1ccc(/C(C)=N/NC(=O)c2csc(CC)c2)cc1`?
12-LOX inh: 0%

What do the screens show for `COc1ccc(CNc2ccc3cn[nH]c3c2)c(OC)c1OC`?
G9a inh: 8.9µM*; Sfp PPTase inh: 1%; GRP78 ERSR act: 5%; VDR inh: 5%; 12-LOX inh: 7%

Results for O=C(Nc1ccccc1OC(F)F)c1ccc2ccccc2n1 ?
12-LOX inh: -32%

How did Cc1oc(-c2ccccc2F)nc1CS(=O)(=O)CC(=O)N1CCN(Cc2ccccc2)CC1 do in these assays?
G9a inh: 50µM*; Sfp PPTase inh: 16%; GRP78 ERSR act: -2%; VDR inh: -11%; 12-LOX inh: 12%

How did C=CCc1c(C)nc(-c2ccccc2)nc1N/N=C(\C)c1ccccc1 do in these assays?
G9a inh: inconclusive; Sfp PPTase inh: 45µM*; GRP78 ERSR act: 5%; VDR inh: -1%; 12-LOX inh: -9%

What do the screens show for `c1csc(CNCc2ccncc2)c1`?
G9a inh: -64%; Sfp PPTase inh: 0%; GRP78 ERSR act: -2%; VDR inh: 24%; 12-LOX inh: inconclusive

What do the screens show for `COc1cccc(OC)c1C(=O)Nc1nc2cc3c(cc2s1)OCO3`?
G9a inh: 19%; Sfp PPTase inh: 0%; GRP78 ERSR act: -5%; VDR inh: -15%; 12-LOX inh: 0%

Results for CC(C)c1nccn1S(=O)(=O)c1cc(Cl)ccc1Cl ?
G9a inh: -2%[59 µM]; Sfp PPTase inh: -3%; GRP78 ERSR act: -4%; VDR inh: -5%; 12-LOX inh: 1%

How did Oc1c(N=NC(=S)Nc2ccccc2F)c2ccccc2n1Cc1ccccc1Cl do in these assays?
G9a inh: 18µM*; Sfp PPTase inh: 5%; GRP78 ERSR act: -6%; VDR inh: 7%; 12-LOX inh: -4%

How did CCn1cnc2cc(NCc3ccccc3Cl)ccc21 do in these assays?
G9a inh: 45µM*; Sfp PPTase inh: -1%; GRP78 ERSR act: 2%; VDR inh: -18%; 12-LOX inh: 6%

What do the screens show for `CCN(C(=O)c1cccc(Br)c1)C1CC1`?
12-LOX inh: 9%

What do the screens show for `CCNc1c(NS(=O)(=O)c2ccc(OCC)cc2)c(=O)oc2ccccc12`?
12-LOX inh: -8%

What do the screens show for `CC(=O)c1cccc(Nc2nc(-c3sc(C)nc3C)cs2)c1`?
G9a inh: 2%; Sfp PPTase inh: -5%; GRP78 ERSR act: 1%; VDR inh: 1%; 12-LOX inh: 0%

What do the screens show for `Cc1nc(-c2ccc(Cl)cc2)sc1C1(C)CC(c2cccnc2)=NO1` (configuration not stated)?
G9a inh: -48%[59 µM]; Sfp PPTase inh: 56µM*; GRP78 ERSR act: 2%; VDR inh: -17%; 12-LOX inh: 0%

Results for C=C(C)Cn1c(SCc2ccccc2Cl)nc2c1c(=O)n(C)c(=O)n2C ?
12-LOX inh: -13%

Results for COc1ccc(C(=O)OCC(=O)c2ccc(CNC(C)=O)s2)cc1 ?
G9a inh: 10µM*; GRP78 ERSR act: 3%; VDR inh: -21%; 12-LOX inh: -4%

How did CCCCN1C(=O)/C(=C(/C#N)C(=O)N2CCCC2)c2ccccc21 do in these assays?
G9a inh: -14%[12.7 µM]; Sfp PPTase inh: -8%; GRP78 ERSR act: -4%; VDR inh: 45µM*; 12-LOX inh: 8%

What do the screens show for `CCCCc1cc(C[C@H]2CNCC[C@H]2CC(=O)Nc2ccccc2)no1`?
12-LOX inh: 12%[176 µM]

Results for O=C1C=C(c2cccc(Cl)c2)C[C@@H](c2ccc(Cl)cc2)C1 ?
G9a inh: -6%[0.501 µM]; GRP78 ERSR act: -6%; VDR inh: -6%; 12-LOX inh: 4%

Results for Cc1sc2nc(CN3CCOCC3)[nH]c(=S)c2c1C ?
G9a inh: 40µM*; Sfp PPTase inh: 8.9µM*; GRP78 ERSR act: 1%; VDR inh: 3%; 12-LOX inh: inconclusive

How did Cn1c(=O)n(CCC(=O)NCc2nnc3n2CCC3)c2ccccc21 do in these assays?
12-LOX inh: -2%

How did O=C(CSC1=NS(=O)(=O)c2ccccc2N1Cc1ccccc1)Nc1ccc(F)cc1F do in these assays?
12-LOX inh: 0%

What do the screens show for `CC(=O)Nc1cc(-c2ccccc2N(C)C)cn2c(-c3ccccc3)cnc12`?
GRP78 ERSR act: 5%; 12-LOX inh: 45µM*

How did COc1cc(C(=O)NC(=S)Nc2ccccc2N2CCOCC2)cc(OC)c1OC do in these assays?
G9a inh: 14µM*; Sfp PPTase inh: 35µM*; GRP78 ERSR act: -1%; VDR inh: -2%

Results for CCN(CC)c1ccc(NC(=O)C(C)C)cc1 ?
G9a inh: 11µM*; Sfp PPTase inh: -1%; GRP78 ERSR act: -2%; VDR inh: 4%; 12-LOX inh: inconclusive

How did O=C1NCc2ccccc2CC12CCN(Cc1ccc(Oc3ccccc3)cc1)C2 (configuration not stated) do in these assays?
12-LOX inh: 35µM*

How did Cc1cc(/C=C2/C(=N)N3C(=NC2=O)SN=C3S(C)(=O)=O)c(C)n1-c1ccccc1F do in these assays?
G9a inh: 50µM*; Sfp PPTase inh: -4%; GRP78 ERSR act: 4%; VDR inh: inconclusive; 12-LOX inh: inconclusive

Results for CC(=C/c1ccccc1)/C=N/NC(=O)c1ccc2nc[nH]c2c1 ?
G9a inh: 15%[59 µM]; Sfp PPTase inh: 4%; GRP78 ERSR act: 4%; VDR inh: -12%; 12-LOX inh: -14%

Results for COc1ccc(NC(=O)CN(CC(=O)Nc2ccc(OC)cc2)C(C)(C)CO)cc1 ?
G9a inh: 71µM*; Sfp PPTase inh: 12%; GRP78 ERSR act: -2%; VDR inh: -2%; 12-LOX inh: -83%

What do the screens show for `CCN(Cc1ccccc1)C(=O)c1nn(-c2ccccc2)c(=O)c2ccccc12`?
12-LOX inh: 4%

Results for CCN(CC)S(=O)(=O)c1ccc2c(c1)nc(SCC(=O)N1CCOCC1)n2-c1ccccc1OC ?
G9a inh: 32µM*; Sfp PPTase inh: -12%; GRP78 ERSR act: -4%; VDR inh: 4%; 12-LOX inh: 0%

How did COc1ccc(Nc2nnc(SCc3cn4c(C)cccc4n3)s2)cc1 do in these assays?
G9a inh: inconclusive; Sfp PPTase inh: 4%; GRP78 ERSR act: -4%; VDR inh: -14%; 12-LOX inh: 16%

Results for CCCCn1c(N)c(N(CCOC)C(=O)C2CCN(S(=O)(=O)c3ccc(C)c(C)c3)CC2)c(=O)[nH]c1=O ?
G9a inh: 50µM*; GRP78 ERSR act: -4%; VDR inh: -17%; 12-LOX inh: inconclusive

How did Cc1cccc(OCCc2noc(C3CN(C(=O)Nc4ccc5c(c4)OCCO5)C3)n2)c1 do in these assays?
12-LOX inh: -12%
